Numbering of substitutions follows the chain as printed.
Key:
Assay in all cases: PBM; 200 nM protein, PBS
Conditions in all cases: dsDNA, one strand shown
SIX6 [1] = target: T1, SIX6 (Homo sapiens, UniProt O95475 114-200, L167I)
T1 sequence: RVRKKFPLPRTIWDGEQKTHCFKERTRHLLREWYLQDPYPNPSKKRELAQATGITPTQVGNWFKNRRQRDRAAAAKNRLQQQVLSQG

SIX6 [2] = target: T2, SIX6 (Homo sapiens, UniProt O95475 114-200, L143V)
T2 sequence: T1 sequence with L30V, I54L

SIX6 [3] = target: T3, SIX6 (Homo sapiens, UniProt O95475 114-200, H141N)
T3 sequence: T1 sequence with H28N, I54L

SIX6 [4] = target: T4, SIX6 (Homo sapiens, UniProt O95475 114-200, T165P)
T4 sequence: T1 sequence with T52P, I54L

SIX6 [5] = target: T5, SIX6 (Homo sapiens, UniProt O95475 114-200, L167M)
T5 sequence: T1 sequence with I54M

SIX6 [6] = target: T6, SIX6 (Homo sapiens, UniProt O95475 114-200, L143M)
T6 sequence: T1 sequence with L30M, I54L

SIX6 [7] = target: T7, SIX6 (Homo sapiens, UniProt O95475 114-200, L143I)
T7 sequence: T1 sequence with L30I, I54L

SIX6 [8] = target: T8, SIX6 (Homo sapiens, UniProt O95475 114-200, T165G)
T8 sequence: T1 sequence with T52G, I54L

SIX6 [9] = target: T9, SIX6 (Homo sapiens, UniProt O95475 114-200, T139Q)
T9 sequence: T1 sequence with T26Q, I54L

SIX6 [10] = target: T10, SIX6 (Homo sapiens, UniProt O95475 114-200, T165A)
T10 sequence: T1 sequence with T52A, I54L

SIX6 [11] = target: T11, SIX6 (Homo sapiens, UniProt O95475 114-200, L167V)
T11 sequence: T1 sequence with I54V

SIX6 [12] = target: T12, SIX6 (Homo sapiens, UniProt O95475 114-200)
T12 sequence: T1 sequence with I54L

SIX6 [13] = target: T13, SIX6 (Homo sapiens, UniProt O95475 114-200, T165I)
T13 sequence: T1 sequence with T52I, I54L

| Sequence | binding signal (SIX6 [1]) | binding signal (SIX6 [2]) | binding signal (SIX6 [3]) | binding signal (SIX6 [4]) | binding signal (SIX6 [5]) | binding signal (SIX6 [6]) | binding signal (SIX6 [7]) | binding signal (SIX6 [8]) | binding signal (SIX6 [9]) | binding signal (SIX6 [10]) | binding signal (SIX6 [11]) | binding signal (SIX6 [12]) | binding signal (SIX6 [13]) |
| --- | --- | --- | --- | --- | --- | --- | --- | --- | --- | --- | --- | --- | --- |
| GATATACC | 11.1 upbm affinity estimate (log intensity, higher = more binding, comparable within an allelic series) | 10.4 upbm affinity estimate (log intensity, higher = more binding, comparable within an allelic series) | 11.2 upbm affinity estimate (log intensity, higher = more binding, comparable within an allelic series) | 9.81 upbm affinity estimate (log intensity, higher = more binding, comparable within an allelic series) | 10.9 upbm affinity estimate (log intensity, higher = more binding, comparable within an allelic series) | 11 upbm affinity estimate (log intensity, higher = more binding, comparable within an allelic series) | 10.5 upbm affinity estimate (log intensity, higher = more binding, comparable within an allelic series) | 11.1 upbm affinity estimate (log intensity, higher = more binding, comparable within an allelic series) | 11.2 upbm affinity estimate (log intensity, higher = more binding, comparable within an allelic series) | 11.1 upbm affinity estimate (log intensity, higher = more binding, comparable within an allelic series) | 10.9 upbm affinity estimate (log intensity, higher = more binding, comparable within an allelic series) | 11 upbm affinity estimate (log intensity, higher = more binding, comparable within an allelic series) | 11.1 upbm affinity estimate (log intensity, higher = more binding, comparable within an allelic series) |
| GATATCAA | 11.4 upbm affinity estimate (log intensity, higher = more binding, comparable within an allelic series) | 10.5 upbm affinity estimate (log intensity, higher = more binding, comparable within an allelic series) | 11.3 upbm affinity estimate (log intensity, higher = more binding, comparable within an allelic series) | 10 upbm affinity estimate (log intensity, higher = more binding, comparable within an allelic series) | 10.8 upbm affinity estimate (log intensity, higher = more binding, comparable within an allelic series) | 11 upbm affinity estimate (log intensity, higher = more binding, comparable within an allelic series) | 10.3 upbm affinity estimate (log intensity, higher = more binding, comparable within an allelic series) | 11.3 upbm affinity estimate (log intensity, higher = more binding, comparable within an allelic series) | 11.1 upbm affinity estimate (log intensity, higher = more binding, comparable within an allelic series) | 11.3 upbm affinity estimate (log intensity, higher = more binding, comparable within an allelic series) | 11.1 upbm affinity estimate (log intensity, higher = more binding, comparable within an allelic series) | 11.1 upbm affinity estimate (log intensity, higher = more binding, comparable within an allelic series) | 11.1 upbm affinity estimate (log intensity, higher = more binding, comparable within an allelic series) |
| GCAAAGCC | 8.97 upbm affinity estimate (log intensity, higher = more binding, comparable within an allelic series) | 8.93 upbm affinity estimate (log intensity, higher = more binding, comparable within an allelic series) | 8.96 upbm affinity estimate (log intensity, higher = more binding, comparable within an allelic series) | 9 upbm affinity estimate (log intensity, higher = more binding, comparable within an allelic series) | 9.02 upbm affinity estimate (log intensity, higher = more binding, comparable within an allelic series) | 8.9 upbm affinity estimate (log intensity, higher = more binding, comparable within an allelic series) | 8.91 upbm affinity estimate (log intensity, higher = more binding, comparable within an allelic series) | 8.9 upbm affinity estimate (log intensity, higher = more binding, comparable within an allelic series) | 9 upbm affinity estimate (log intensity, higher = more binding, comparable within an allelic series) | 8.93 upbm affinity estimate (log intensity, higher = more binding, comparable within an allelic series) | 8.94 upbm affinity estimate (log intensity, higher = more binding, comparable within an allelic series) | 8.98 upbm affinity estimate (log intensity, higher = more binding, comparable within an allelic series) | 8.92 upbm affinity estimate (log intensity, higher = more binding, comparable within an allelic series) |

— publication PMC11006913
